Data reported in PubChem BioAssay (EPA / NIEHS).
Where “and” joins values, the source holds several entries; their conditions need not be identical. Equal entries are not always repeated. More than one record can exist for a structure, and the calls need not agree. Calls of active or inactive are those of the source. Rule for the calls: active = hit-call score of the fitted dose curve at least 0.9, where 1 is the maximum; inactive = score below 0.9.

read-out: Apolipoprotein A-V (APOA5) gene, APOA5 (gene 116519); test: LTEA_HepaRG_APOA5: Life Technologies and Expression Analysis (LTEA) Assay for Apolipoprotein A-V (APOA5) gene using HepaRG (AID 2283474); conditions: mRNA level, 48 h; actives raise or lower the signal
Method: LTEA_HepaRG is a cell based, multiplexed-readout assay that uses HepaRG, a human liver cell line, with measurements taken at 48 hours after chemical dosing on a 96-well plate.LTEA_HepaRG_APOA5 is one of 102 assay component(s) measured in the LTEA HepaRG cell culture assay. It is a marker of Steatosis.Data from the assay component LTEA_HepaRG_APOA5 was analyzed into 1 endpoint. This assay endpoint, LTEA_HepaRG_APOA5, was analyzed with bidirectional fitting relative to DMSO as the negative control and baseline of activity. Using a type of inducible reporter, measures of mRNA induction for gain or loss-of-signal activity can be used to understand regulation of transcription factor activity. To generalize the intended target to other relatable targets, this assay endpoint is annotated to the apolipoprotein intended target family, where the subfamily is Steatosis.
A total of 1060 chemcials from the ToxCast library were tested in eight-point concentration-response experiments. Cell culture and cytotoxicity assays were conducted at Thermo Fisher Scientific's Custom Services facility (Madison, WI). A single lot of human HepaRG cells (Thermo Fisher Scientific, Frederick, MD) was used for the cell culture experiments. 96-well format collagen type I coated plates of human HepaRG cells were prepared using established methods. Briefly, cryopreserved HepaRG cells were thawed, plated at a density of approximately 100,000 cells/well in HepaRG Thaw, Plate, and General Purpose media (HPRG770, Thermo Fisher Scientific), and incubated for 48 hours. 0.5% DMSO was selected as vehicle control to balance the requisite need of DMSO in HepaRG cultures to maintain differentiation (for example, baseline metabolism, proportions of hepatocytes vs. cholangiocytes), while enabling further hepatic receptor pathway activation (for example, PXR and CAR) in response to chemical exposure. 48 hours after plating, the culture medium was replaced with HepaRG Serum-Free Incudtion Media. Cells were exposed to each test chemical in duplicate and maintained in CO2 incubators for another 48 hours. Chemical plates were thawed to room temperature and 200x concentrations of treatment groups were prepared. 8-point conentration-reponse curves were made with the highest exposure at 100 uM, followed by half-log dilutions, all in 0.5% DMSO. Each test plate contained variouse controls, induction positive controls (1mM phenobarbital), cytotoxicity positive controls ([…] aflatoxin B1), vehicle controls (0.5% DMSO), and total lysis controls (0.5% DMSO). Cell morphology images were taken using an Essen IncuCyte FLR automated microscope, with six 96-well plates imaged in about 24 minutes. Images were captured and exported and JPEG files. Spent culture media was transfered to black-well plates for the LDH assay, and remaining media was sorted at -80 C for later use. Cells were treated with RLT buffer and frozen until shipped for gene expression analysis. Total RNA was isolated from the cell suspension in 75 uL of Buffer RLT (Qiagen, Germantown, MD 20874) by Quintiles/Expression Analysis (Durham, NC) using a custom isolation procedure. Total RNA from each plate well was transferred to a preamplification plate. Fluidigm's 96.96 Dynamic ArrayTM (Fluidigm, Amsterdam, the Netherlands) technology was used for gene expression analyses by quantitative reverse transcription polymerase chain reaction (qRT-PCR, performed by Quintiles/Expression Analysis, Durham, NC)89. Standard TaqManTM Assays (Applied Biosystems/ThermoFisher Scientific, Foster City, CA) were used to assess the expression of 93 genes selected based on their selectivity and sensitivity to important hepatic receptors known to be modulated by environmental chemicals; importance in human hepatocyte functionality; and hepatotoxicity. […]

How did the outcome turn out when CCC(C)(NC(=O)c1cc(Cl)c(C)c(Cl)c1)C(=O)CCl (stereo not given) was run?
Its outcome is “inactive”.

O=C(O)CCCOc1ccc(Cl)cc1Cl was tested. Which outcome did it give?
The outcome was “inactive”.

Which outcome does the source give for COc1nn(CSP(=S)(OC)OC)c(=O)s1 here?
The outcome was “inactive”.

Which AC50 does the source give for O=S(=O)(O)C(F)(F)C(F)(F)C(F)(F)C(F)(F)C(F)(F)C(F)(F)C(F)(F)C(F)(F)F here?
Its AC50 is 34.1 µM (active).

What about the outcome of the same compound?
The outcome was “inactive”.

What does the source list for Oc1ccc(Cl)cc1Cc1ccccc1?
AC50: 79.8 µM (active); outcome: inactive

With CC1(c2ccc(Oc3ccccc3)cc2)OC(=O)N(Nc2ccccc2)C1=O (stereo not given) as the compound, how does the AC50 read?
Its AC50 is 28.3 µM (active).

Which outcome does the source give for CC(C)OC(=O)Nc1cccc(Cl)c1 here?
Its outcome is “inactive”.

For CCOC1Oc2ccc(OS(C)(=O)=O)cc2C1(C)C (stereo not given), which AC50 is on record?
The AC50 was 77 µM (active).

For CC1(C)C(C=C(Cl)Cl)C1C(=O)OC(C#N)c1ccc(F)c(Oc2ccccc2)c1 (stereo not given), which outcome is on record?
Its outcome is “inactive”.

CC(C)(C)C(O)/C(=C\c1ccc(Cl)cc1Cl)n1cncn1 (stereo not given) was tested. Which AC50 did it give?
The AC50 was 25.3 µM (active).

With N#Cc1c(Cl)c(Cl)c(Cl)c(C#N)c1Cl as the compound, how does the outcome read?
Its outcome is “inactive”.

With Clc1ccccc1-c1nnc(-c2ccccc2Cl)nn1 as the compound, how does the outcome read?
Its outcome is “inactive”.

How did the outcome turn out when CN1CSC(=S)N(C)C1 was run?
Its outcome is “inactive”.

For Oc1cc(Cl)ccc1Oc1ccc(Cl)cc1Cl, which AC50 is on record?
The AC50 was 51 µM (active) and 81.5 µM (active).

And the outcome?
The outcome was “inactive”.

With O=C1c2ccccc2C(=O)N1SC(Cl)(Cl)Cl as the compound, how does the outcome read?
The outcome was “inactive”.

Which outcome does the source give for COP(=O)(OC)OC=C(Cl)Cl here?
Its outcome is “inactive”.

How did the AC50 turn out when O=S1OCC2C(CO1)C1(Cl)C(Cl)=C(Cl)C2(Cl)C1(Cl)Cl (stereo not given) was run?
The AC50 was 63.8 µM (active).

How did the outcome turn out when O=[N+]([O-])/N=C1\NCCN1Cc1ccc(Cl)nc1 was run?
Its outcome is “inactive”.

CCOCN(C(=O)CCl)c1c(C)cccc1CC was tested. Which AC50 did it give?
The AC50 was 79.4 µM (active).

COP(=S)(OC)Oc1ccc([N+](=O)[O-])cc1 was tested. Which outcome did it give?
The outcome was “inactive”.

CCC(C)(C)C(=O)OC1=C(c2ccc(Cl)cc2Cl)C(=O)OC12CCCCC2 was tested. Which AC50 did it give?
Its AC50 is 50 µM (active).

With CCN(CC)C(=O)SCc1ccc(Cl)cc1 as the compound, how does the outcome read?
The outcome was “inactive”.

N#CN was tested. Which outcome did it give?
The outcome was “inactive”.

For CC(C)(C)C(O)C(Oc1ccc(Cl)cc1)n1cncn1 (stereo not given), which AC50 is on record?
Its AC50 is 50 µM (active).

And the outcome?
The outcome was “inactive”.

With CC(C)N(C(=O)COc1nnc(C(F)(F)F)s1)c1ccc(F)cc1 as the compound, how does the AC50 read?
The AC50 was 78.4 µM (active).

For CNC(=O)Oc1ccccc1OC(C)C, which outcome is on record?
Its outcome is “inactive”.

For O=C(NC(=O)c1c(F)cccc1F)Nc1ccc(OC(F)(F)C(F)OC(F)(F)F)c(Cl)c1 (stereo not given), which outcome is on record?
Its outcome is “inactive”.

With O=C(O)COc1ccc(Cl)cc1Cl as the compound, how does the outcome read?
Its outcome is “inactive”.

Which outcome does the source give for CCCN(CCC)c1c([N+](=O)[O-])cc(C(F)(F)F)cc1[N+](=O)[O-] here?
Its outcome is “inactive”.

Which outcome does the source give for O=C(Nc1ccccc1)Nc1cnns1 here?
The outcome was “inactive”.

How did the outcome turn out when CCc1ccc(C(=O)NN(C(=O)c2cc(C)cc(C)c2)C(C)(C)C)cc1 was run?
Its outcome is “inactive”.

With C[C@H]1[C@H](c2ccc(Cl)cc2)SC(=O)N1C(=O)NC1CCCCC1 as the compound, how does the AC50 read?
Its AC50 is 36.8 µM (active).

For COP(=S)(OC)Oc1ccc(SC)c(C)c1, which outcome is on record?
Its outcome is “inactive”.

With C#CCN1C(=O)COc2cc(F)c(N3C(=O)C4=C(CCCC4)C3=O)cc21 as the compound, how does the AC50 read?
The AC50 was 23.1 µM (active).

With CC[C@H](C)[C@H]1O[C@]2(C=C[C@@H]1C)C[C@@H]1C[C@@H](C/C=C(\C)[C@@H](O[C@H]3C[C@H](OC)[C@@H](O[C@H]4C[C@H](OC)[C@@H](O)[C@H](C)O4)[C@H](C)O3)[C@@H](C)/C=C/C=C3\CO[C@@H]4[C@H](O)C(C)=C[C@@H](C(=O)O1)[C@]34O)O2 (tested in a mixture with another compound) as the compound, how does the AC50 read?
The AC50 was 13.6 µM (active).

Which outcome does the source give for ClC1C(Cl)C(Cl)C(Cl)C(Cl)C1Cl (stereo not given) here?
The outcome was “inactive”.
